These results are taken from PubChem BioAssay AID720704 (The Scripps Research Institute Molecular Screening Center, 2013).

About 660 (0.18%) of roughly 370,000 compounds were called active. Cut-off read from the data, not from the text of the source: active = inhibition above about 11%; inactive = the rest. The sample as a whole holds a higher share of actives than the screen did.

The target in this assay is 1-phosphatidylinositol 4,5-bisphosphate phosphodiesterase beta-3 (Homo sapiens) (UniProt Q01970). In words: phospholipase C beta3 enzyme inhibition – biochemical, fluorescence, primary screen (AID 720704).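 Note: 0% = median of compound wells on plate and 100% = full blocker control.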 Conditions: Purified PLC-beta3, fluorogenic substrate, at 12.2 µM, active compounds read high.
Chain of 1-phosphatidylinositol 4,5-bisphosphate phosphodiesterase beta-3 (Homo sapiens) (Q01970 whole entry, looked up): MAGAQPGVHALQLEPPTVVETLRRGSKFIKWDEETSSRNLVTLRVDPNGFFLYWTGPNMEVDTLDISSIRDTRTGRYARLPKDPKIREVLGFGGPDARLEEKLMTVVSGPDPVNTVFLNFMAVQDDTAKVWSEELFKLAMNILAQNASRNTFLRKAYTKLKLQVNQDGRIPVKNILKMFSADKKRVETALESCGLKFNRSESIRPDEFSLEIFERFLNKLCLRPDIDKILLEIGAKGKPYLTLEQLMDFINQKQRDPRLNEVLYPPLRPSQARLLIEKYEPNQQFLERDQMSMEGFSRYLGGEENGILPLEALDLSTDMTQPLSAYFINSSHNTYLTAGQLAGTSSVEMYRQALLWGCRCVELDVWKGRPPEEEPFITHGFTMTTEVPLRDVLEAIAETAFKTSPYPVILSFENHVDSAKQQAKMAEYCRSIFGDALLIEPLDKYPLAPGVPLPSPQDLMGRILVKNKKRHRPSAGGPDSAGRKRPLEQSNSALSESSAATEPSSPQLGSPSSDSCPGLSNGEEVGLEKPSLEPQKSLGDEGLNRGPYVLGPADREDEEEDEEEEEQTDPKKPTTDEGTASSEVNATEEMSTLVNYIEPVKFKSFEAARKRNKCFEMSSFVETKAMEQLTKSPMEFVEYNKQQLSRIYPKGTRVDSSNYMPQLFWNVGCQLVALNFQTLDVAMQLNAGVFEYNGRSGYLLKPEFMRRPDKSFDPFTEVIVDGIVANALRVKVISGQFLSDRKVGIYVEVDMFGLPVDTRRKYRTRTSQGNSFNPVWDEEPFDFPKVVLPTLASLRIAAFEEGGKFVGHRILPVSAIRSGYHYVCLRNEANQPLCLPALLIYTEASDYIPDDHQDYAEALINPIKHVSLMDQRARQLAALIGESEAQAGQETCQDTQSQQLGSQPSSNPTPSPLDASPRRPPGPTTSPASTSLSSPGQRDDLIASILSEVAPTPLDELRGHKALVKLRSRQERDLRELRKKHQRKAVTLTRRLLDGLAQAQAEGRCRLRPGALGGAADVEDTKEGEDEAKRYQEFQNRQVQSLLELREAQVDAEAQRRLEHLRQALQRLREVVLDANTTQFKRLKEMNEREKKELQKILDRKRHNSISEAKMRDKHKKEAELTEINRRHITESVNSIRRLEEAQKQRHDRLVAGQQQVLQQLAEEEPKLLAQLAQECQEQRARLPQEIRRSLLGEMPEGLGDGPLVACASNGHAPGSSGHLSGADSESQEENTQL
As for `CCCOc1cccc(C(=O)Nc2ccccc2C(=O)N2CCN(C)CC2)c1`, the inhibition (in general, the change of the read-out against control, counted positive when it falls) was -3.82% (inactive).
With `CCn1c(/C=C/Nc2ccccc2)[n+](CC)c2ccc(C(=O)OCC(F)(F)F)cc21` the figure was 13.1% (active); with `O=C(CNC(=O)c1ccccc1)OC(C(=O)Nc1cc([N+](=O)[O-])ccc1F)c1ccccc1` (stereo unspecified), -0.41% (inactive).
With `NNC(=O)C1CC(O)CN1S(=O)(=O)c1ccc(Cl)cc1` (stereo unspecified) the figure was -6.44% (inactive); with `NC(=O)C1CC=CCC1C(=O)OCC(Cl)=C(Cl)Cl` (stereo unspecified), -21% (inactive).
The result for `CCCC/S(C)=N/S(=O)(=O)c1ccc(C)cc1` (stereo unspecified) reads 3.14% (inactive); that for `Cc1cc(NC(=O)CSCc2ccccc2C)no1`, -0.65% (inactive).
In the case of `C/C(CC(=O)Nc1cccc(C(F)(F)F)c1)=N\NC(=O)C(=O)NCC(C)C`, the inhibition is 2.01% (inactive).
The result for `CCOc1ccc2nc(Cl)c(C3CC(c4ccccc4)=NN3C(=O)c3cccs3)cc2c1` (stereo unspecified) reads -0.32% (inactive).
The result for `Cc1nc(Nc2ccccc2C)c2cnn(C)c2n1` reads 13.1% (active); that for `Cc1c(C(=O)N2CC(C)OC(C)C2)sc2nc(-c3ccccc3)cn12` (stereo unspecified), -2.9% (inactive).
With `CC[C@]12c3[nH]c4ccc(Cl)cc4c3CCN1C(=O)[C@@H](CC(=O)NCCCOC)C[C@@H]2C(=O)N1CCN(C(=O)C2CC2)CC1` the figure was -4.01% (inactive); with `COc1ccc([N+](=O)[O-])cc1N(CC(O)Cn1nnc2ccccc21)S(=O)(=O)c1ccc(C)cc1` (stereo unspecified), 11.5% (active); with `CC1C(=O)Nc2ccccc2N1C(=O)c1c(F)cccc1F` (stereo unspecified), -2.5% (inactive).
Consider `COC(=O)c1ccc(COC(=O)c2cnccn2)cc1`, for which the inhibition is 4.2% (inactive).
As to `Nc1cc(N2CCCCCC2)c2nonc2c1[N+](=O)[O-]`, the inhibition was -10.7% (inactive).
The result for `COc1ccccc1Nc1nc(N)nc(CSC(=S)N2CCOCC2)n1` reads -5.33% (inactive); that for `Cc1ccc(S(=O)(=O)N2CCC(C(=O)N[C@@H](C)C(=O)NCc3ccco3)CC2)cc1`, 0.13% (inactive).
Consider `CCc1cc(C(=O)c2ccc(OC)cc2)c(NC(=O)CN2CCN(C)CC2)s1`, for which the inhibition was -17.3% (inactive).
The result for `CN(C(=O)c1cccc(NC(=O)Cc2cccc([N+](=O)[O-])c2)c1)C1CCCCC1` reads 11.2% (active); that for `CC(=O)C1=C(O)C(=O)N(c2ccc(Br)cc2)C1c1ccc([N+](=O)[O-])cc1` (stereo unspecified), -6.85% (inactive).
With `O=c1/c(=C/c2ccc(CNS(=O)(=O)c3ccccc3)o2)sc2n1CCN=2` the figure was -17.6% (inactive); with `COc1cc(OC)c(-n2cc(-c3ccc(Cl)cc3)[nH]c2=O)cc1Cl`, 1.76% (inactive).
The result for `COCCCn1cc(CN2CC(N(C)C)CS2(=O)=O)nn1` (stereo unspecified) reads -1.16% (inactive); that for `O=C(c1cc2sccc2n1Cc1ccc(F)cc1)N1CCc2ccccc21`, -17.1% (inactive).
On to `CCCCNC(=O)C1CCCNC1=O` (stereo unspecified), for which the inhibition is 1.97% (inactive).
Consider `CCC(=O)c1ccc(OCC(=O)OCC(=O)N2CCc3ccccc3C2)cc1`, for which the inhibition is -10.2% (inactive).
The result for `CCOC(=O)c1cnc(-n2nc(C)cc2C)nc1NNc1cc(C)nc(-c2ccccc2)n1` reads 1.49% (inactive).
The result for `Fc1ccc(CNCc2ccc(Br)cc2)cc1` reads 1.89% (inactive); that for `Cc1cc(C)c(OCC(=O)N(Cc2cccs2)C2CCS(=O)(=O)C2)c(C)c1` (stereo unspecified), -6.39% (inactive).
Take `COC(=O)CN1C(=O)C(O)=C(C(C)=O)C1c1ccc([N+](=O)[O-])cc1` (stereo unspecified): the inhibition is 13.8% (active).
Regarding `CC(N=Cc1nc(-c2ccccc2)oc1O)c1ccccc1` (stereo unspecified), the inhibition is 15.1% (active).
With `Cc1ccc(C(=O)N(CN2CCCC2=O)c2ccc(F)cc2)cc1` the figure was 3.26% (inactive); with `COc1ccc([N+](=O)[O-])cc1N(CC(O)CN(CC(C)C)CC(C)C)S(=O)(=O)c1ccc(C)cc1` (stereo unspecified), -4.79% (inactive).
The result for `O=C(Nc1ccccc1C(=O)NCC1CCCO1)c1ccccc1F` (stereo unspecified) reads -7.42% (inactive).
As for `O=C(COC(=O)c1ncc(Cl)c(Cl)c1Cl)NNC(=O)c1ccccc1`, the inhibition is -12.2% (inactive).
On to `COC(=O)NC1(C(F)(F)F)NC(=O)N(C2CCCCC2)C1=O` (stereo unspecified), for which the inhibition is 13.8% (active).
With `O=C(NCc1ccccc1)c1onc(CSc2nc3ccccc3[nH]2)c1C(=O)NCc1ccccc1` the figure was 8.62% (inactive); with `CSCCC(NC(=O)c1cc([N+](=O)[O-])cc([N+](=O)[O-])c1)c1nc2ccccc2[nH]1` (stereo unspecified), -1.97% (inactive); with `CC(=O)O[C@@]1(C(C)=O)CCC2[C@H]3C=C(C)C4=CC(=O)CC[C@@]4(C)C3CC[C@]21C` (stereo partly specified), -4.21% (inactive).
The result for `O=[N+]([O-])c1cc([N+](=O)[O-])c2cccnc2c1O` reads -4.85% (inactive).
The result for `CCN(CC(=O)Nc1ccc2c(c1)OCCO2)Cc1cc(=O)oc2cc(C)c(C)cc12` reads -6.71% (inactive); that for `CCCC1CCC(=NNC(=S)NCCc2ccccc2)CC1` (stereo unspecified), -1.2% (inactive).
Take `CCOC(=O)C1=CCC2C(=O)N(Cc3ccccc3)C(=O)C12` (stereo unspecified): the inhibition is 0.58% (inactive).
The result for `Cc1ccccc1N1CCN(C2CCCN(C(=O)c3cn4c(C)cccc4n3)C2)CC1` (stereo unspecified) reads -10.2% (inactive); that for `Cc1c(C)c2ccc(OCC(=O)N3CCN(c4cccc(Cl)c4)CC3)cc2oc1=O`, -8.02% (inactive).
With `CCC1CCCCN1C(=O)CSc1nc(C)cc(C)n1` (stereo unspecified) the figure was 19.7% (active); with `CC1CCN(S(=O)(=O)c2ccc(S(=O)(=O)NCc3cccnc3)cc2)CC1`, -6.19% (inactive); with `Cc1ccc(S(=O)(=O)N2CCC(C(=O)OCC(=O)N(C)c3ccccc3)CC2)cc1C`, -0.47% (inactive).
The result for `CC(C)=CCN1CCN(Cc2cc3ccccc3[nH]2)CC1CCO` (stereo unspecified) reads -5.94% (inactive); that for `O=C(Nc1c(C(=O)N2CCCCC2)cnn1-c1ccccc1)c1ccco1`, 2.51% (inactive).
